Bioassay records from PubChem.
Only some compounds are listed: those with a hit (about 1.2% of all), similar ones and a draw of the others.
gsp antagonist: qHTS for Antagonists of gsp, the Etiologic Mutation Responsible for Fibrous Dysplasia/McCune-Albright Syndrome: qHTS; 340,000 compounds, 0.4% hits; gsp-mutant cells, cAMP HTRF, 30 min; AID 624288, 2012; Potency, µM (doses to about 76.9 µM), without a hit: at the highest dose activity change, negative = inhibition, hits mostly inhibitors; calls by dose curve; cell line not stated here;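 also: intracellular cAMP measured with PDE inhibitor Ro 20-1724 present during compound exposure; potency is read from the fitted curve at half-maximal effect; % is scaled to controls: 0 for no effect and ±100 for the full control effect; nearly all actives have a fitted effect of over 65% in size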
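Cells in G418 medium, seeded 16-24 h, 37C; buffer exchange to DPBS + 1 mM CaCl2, 0.5 mM MgCl2, 0.05% BSA; cpds in DMSO + […] (300 uM stock), 30 min 37C; HTRF cAMP detection.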
RXFP1 antagonist: qHTS Assay for Antagonists of the Relaxin Receptor RXFP1; Relaxin receptor 1 (Homo sapiens), Q9HBX9; HEK293-RXFP1, relaxin-stimulated cAMP HTRF, 30 min; active compounds read low; activity change, negative = inhibition, % at 57.5 µM; 350,000 compounds, 0.59% hits; AID 1259400, 2018;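 active = activity change of -60% or lower, but not beyond a set lower limit; inconclusive = change between -60% and -40%, or beyond the set limit; inactive = change above -40%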; also: % is scaled to controls: 0 for no effect and ±100 for the full control effect
Target sequence (Q9HBX9 whole entry, looked up): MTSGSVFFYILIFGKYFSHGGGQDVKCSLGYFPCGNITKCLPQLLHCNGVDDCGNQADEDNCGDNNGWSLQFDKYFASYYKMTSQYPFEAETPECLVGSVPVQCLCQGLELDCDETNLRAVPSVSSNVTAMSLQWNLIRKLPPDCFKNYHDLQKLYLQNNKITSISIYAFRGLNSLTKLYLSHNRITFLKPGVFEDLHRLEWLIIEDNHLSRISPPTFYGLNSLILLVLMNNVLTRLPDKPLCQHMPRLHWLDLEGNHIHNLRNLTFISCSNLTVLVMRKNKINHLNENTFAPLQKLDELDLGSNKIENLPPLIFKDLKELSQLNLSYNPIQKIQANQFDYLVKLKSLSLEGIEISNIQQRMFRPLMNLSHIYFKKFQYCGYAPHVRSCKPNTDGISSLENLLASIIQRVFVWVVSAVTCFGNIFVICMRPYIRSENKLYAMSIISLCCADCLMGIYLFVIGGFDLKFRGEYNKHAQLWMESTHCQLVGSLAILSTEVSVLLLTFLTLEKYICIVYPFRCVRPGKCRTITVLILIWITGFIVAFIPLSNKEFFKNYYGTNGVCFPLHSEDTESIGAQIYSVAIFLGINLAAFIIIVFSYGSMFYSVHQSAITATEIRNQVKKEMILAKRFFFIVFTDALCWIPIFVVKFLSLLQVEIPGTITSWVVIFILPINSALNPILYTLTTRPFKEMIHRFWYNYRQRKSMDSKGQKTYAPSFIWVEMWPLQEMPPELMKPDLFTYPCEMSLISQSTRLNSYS
gsp ag: qHTS for Agonist of gsp, the Etiologic Mutation Responsible for Fibrous Dysplasia/McCune-Albright Syndrome: qHTS | gsp mutant cells, cAMP HTRF, 30 min | Potency, µM (highest dose often 76.9 µM), without a hit: at the highest dose activation (cAMP increase), hits mostly activators | 340,000 compounds, 0.13% hits | AID 624287, 2012; active = well fitted activation curve with a large enough effect; inconclusive = small, poorly fitted or top-dose-only effect, or another doubt; inactive = no such curve, though single readings can be large or run the other way; cell line not stated here;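 also: phosphodiesterase inhibitor Ro 20-1724 added with compounds to block cAMP breakdown; potency is read from the fitted curve at half-maximal effect; nearly all actives have a fitted effect of over 60% in size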
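Cells stably selected in G418 were plated at 2000/well, grown 16-24 hr, then given compounds in DMSO with the PDE inhibitor […] (300 uM solution added) for 30 min at 37C; cAMP was read by HTRF.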
RXFP1 ag: qHTS Assay for Agonists of the Relaxin Receptor RXFP1 | Relaxin receptor 1 (Homo sapiens), Q9HBX9 | HEK293T-RXFP1 cAMP TR-FRET, 30 min; response scale: percent of porcine relaxin response, buffer zero | Potency, µM (highest dose often 57.5 µM), for the others: top-dose activation, most hits filed as activators | 370,000 compounds, 0.3% hits | AID 2676, 2010; active = well fitted activation curve with a large enough effect; inconclusive = small, poorly fitted or top-dose-only effect; also: potency is read from the fitted curve at half-maximal effect; % is scaled to controls: 0 for no effect and ±100 for the full control effect; nearly all actives have a fitted effect of over 60% in size
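HEK293 cells stably expressing RXFP1, treated 30 min at 37C with compounds plus PDE4 inhibitor Ro 20174; cAMP measured by HTRF TR-FRET. Normalized to buffer and 29 nM porcine relaxin; EC50 by Hill fit.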
Akt phos inh: HTS Assay for Inhibitors of Akt Phophorylation: Primary Screen; Neuro2A IGF-stimulated pAkt S473 HTRF, 20 min; active compounds read low; activity change, % for hits at 50 µM; 360,000 compounds, 0.32% hits; in the data active = activity change below about -80%; inconclusive = mostly about -51% to -80%; also: % is scaled to controls: 0 for no effect and ±100 for the full control effect
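Neuro2A cells in DMEM with 0.5% FBS, overnight at 37 deg C, given compound at single 50 µM final, then IGF (6 nM final) for 20 min at 37 deg C. Lysed; phospho-Akt Ser473 by HTRF after 24 h, 665/615 ratio.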
The depositor's hits bear a star; i = inactive; ? = inconclusive; nt = not tested or not shown; [ ] = another dose, or the depositor's remark.

SMILES	gsp antagonist	RXFP1 antagonist	gsp ag	RXFP1 ag	Akt phos inh
CCCN1C(=O)C2(c3ccccc31)c1c(oc3ccccc3c1=O)C(=O)N2CCO (configuration not stated)	nt	nt	nt	-0.5%	nt
CC(=O)c1sc2c(c1C)c(=O)n(-c1ccc(Cl)cc1)c(=O)n2Cc1ccc(Cl)cc1	nt	-20.2	nt	19.1%	nt
O=C(CCCOc1ccc(Cl)cc1)Nc1nncs1	1.2%	0.9	2.1%	3.5%	-112.0%*
CCOc1ccc(NC(=O)Cn2sc3nc(C)cc(C)c3c2=O)cc1	-2.1%	-66.3*	-2.4%[15.4 µM]	6.1%	i
Cc1ccc(-n2ncc(C(=O)NCCN3CCCC3)c2C2CCN(C(=O)OC(C)(C)C)CC2)cc1	nt	-15.6	nt	1.6%	nt
Cn1c(=O)c2c(nc(CN3CCN(Cc4ccccc4)CC3)n2Cc2ccccc2)n(C)c1=O	nt	nt	nt	0.2%	nt
CCCCN1CCCC1C(=O)Nc1c(C)cc(C)cc1C (configuration not stated)	nt	-7.3	nt	nt	nt
C=C1CC(Cn2cc(Br)c(=O)[nH]c2=O)(c2ccc(-c3ccccc3)cc2)OC1=O (configuration not stated)	6.8%	-89.7*	13.4%	nt	i
COc1ccc(CCNC(=O)c2ccc(-c3ccc([N+](=O)[O-])cc3Cl)o2)cc1OC	31.6µM*	5.6	-35.9%	0.2%	i
CC(C)c1ccc(N2C(=O)[C@@H]3Cc4ccccc4CN3C2=O)cc1	21.4%	-4.9	-22.0%	-1.3%	-108.3%*
O=C1/C(=C/c2ccccn2)SC(=S)N1c1ccc(O)cc1	-7.6%	-2.3	-41.7%	7.9%	i
CN(C)c1ccc(N/C=C/C(=O)C(C)(C)C)cc1	35.5µM*	?	-3.0%	-9.7%	-113.7%*
O=C(NCCc1csc(-c2cccc(F)c2)n1)c1ccc(Br)o1	nt	-78.2*	nt	-1.8%	nt
c1ccc2c(c1)OC(CCCN1CCCCC1)c1ccccc1S2 (configuration not stated)	21.1%	?	-6.0%	1.8%	i
Cc1cccc(NC(=O)/C(=C\c2ccco2)NC(=O)c2cccs2)c1	7.2%	-9.4	-12.4%	9.6%	-110.4%*
COc1ccccc1N1CCN(C(=O)c2cc3c(C)nc4ccccc4c3o2)CC1	-27.4%	-62.3*	7.5%	1.1%	i
O=C(Cn1cnc2c(nnn2-c2ccccc2)c1=O)NCC1CCCO1 (configuration not stated)	4.5%	13.8	?	?	i
CCCCN1C(=O)c2[nH]nc(-c3ccccc3O)c2C1c1ccc(OCc2ccccc2)cc1 (configuration not stated)	nt	-28.3	nt	-0.6%	nt
CC(=O)OCC(=O)C1CCC2C3CC=C4CC(O)CCC4(C)C3CCC12C (configuration not stated)	-0.2%	nt	nt	-0.4%	i
CCOc1ccc(CNC(=O)c2oc3c(c2C)-c2nn(Cc4cccc(Cl)c4)cc2CC3)cc1	nt	-78.3*	nt	8.0%	nt
CCOc1cc(/C=C2\CCC/C(=C\c3cc(Cl)c(O)c(OCC)c3)C2=O)cc(Cl)c1O	-25.5%	-68.8*	5.3%	-0.2%	i
COc1ccc(-n2c(SCC(=O)Nc3ccc4c(c3)OCO4)nc3c([nH]c4ccccc43)c2=O)cc1	nt	nt	nt	4.7%	nt
O=C(c1ccc(-c2ccc([N+](=O)[O-])cc2)o1)N1CCCCCCC1	-5.4%	-71.5*	-0.6%	0.6%	i
CC(=O)c1ccc(N(C)C)cc1	-11.1%	-12.3	-76.2%	-0.2%	i
Cc1ccc(-n2ncc(C(=O)NCCN3CCC(Cc4ccccc4)CC3)c2C2CCN(C(=O)OC(C)(C)C)CC2)cc1	nt	-68.7*	nt	-2.5%	nt
SMILES	gsp antagonist	RXFP1 antagonist	gsp ag	RXFP1 ag	Akt phos inh
Cc1ccc(NC(=O)CSc2nnc(CSc3nc(C)cc(C)n3)n2Cc2ccco2)c(C)c1	-19.4%	18.4	-23.5%	-0.1%	i
O=C(Cc1ccc(F)cc1)N/N=C/c1ccccn1	13.5%	4.3	-29.0%	2.0%	i
Cc1ccc(CN(C)c2nc(-c3cccnc3)nc3ccccc23)o1	-5.9%	-26.8	-22.5%[15.4 µM]	3.4%	i
CCOC(=O)c1cc(C)n(CC2CCC(C(=O)Nc3cccc(C(C)=O)c3)CC2)c1C (configuration not stated)	nt	4.7	nt	-1.6%	nt
CC(=O)NCc1cc(Cl)c2cccnc2c1O	nt	nt	nt	0.9%	nt
O=C(O)CSc1nnc(CNc2ccc(Cl)cc2)n1Cc1ccccc1	-30.1%	0.0	-15.4%	-0.7%	-112.8%*
O=C(O)CCCC(=O)Nc1nc(-c2ccc(F)cc2)cs1	1.8%	-3.5	1.4%	-0.4%	-114.6%*
CC(=O)O[C@]1(C(C)=O)CC[C@H]2[C@@H]3C=C(Cl)C4=CC(=O)CC[C@]4(C)[C@H]3CC[C@@]21C	-20.1%	-83.4*	nt	0.2%	i
O=C(Nc1ccc(Cl)c(Cl)c1)Oc1ccc(NC(=O)c2ccco2)cc1	39.8µM*	7.3	-14.4%	-0.6%	i
COc1ccc(Cl)cc1NC(=O)c1cc(S(=O)(=O)NC2CCCCCC2)ccc1F	nt	-5.9	nt	1.3%	nt
COc1cccc(C(=O)NCCSc2c(-c3ccc(F)cc3)[nH]c3ccccc23)c1OC	nt	-14.9	nt	-0.9%	nt
Cc1cccc(-n2c(=O)c3c4c(sc3n3cnnc23)CCCC4)c1	nt	nt	nt	4.5%	nt
CC(Oc1cccnc1[N+](=O)[O-])C(=O)Nc1ccc(F)cc1 (configuration not stated)	1.7%	?	43.1%	-0.1%	i
O=C(CSc1ccc(-c2ccco2)nn1)NCc1ccccc1Cl	17.3%	nt	11.2µM*	18.0%	i
CNC(=O)c1ccccc1Sc1ccc2c(/C=C/c3ccccn3)n[nH]c2c1	nt	28.2	nt	nt	nt
CCOC(=O)c1cccnc1SCC(=O)Nc1ccc(C)cc1C	nt	-0.6	nt	-0.2%	nt
COc1ccc(C)cc1NC(=O)c1ccccc1NS(=O)(=O)c1ccc(Cl)s1	35.5µM*	-1.7	8.3%	2.9%	i
Cc1ccc(Sc2c([N+](=O)[O-])ncn2C)cc1	-2.2%	2.5	-0.2%	2.1%	-109.6%*
CCOC(=O)c1ccc(COC(=O)CCc2nc3ccccc3[nH]c2=O)o1	-15.1%	-9.3	-46.9%	0.6%	-103.0%*
Cc1ccc(Oc2ccc3c(c2)C(=O)N(c2ccc(S(=O)(=O)Nc4nccs4)cc2)C3=O)cc1	?	-106.7*	37.9%	0.2%	i
CCOC(=O)C1=C(C)N(C2CCCCC2)C(=O)C1	0.8%	-12.8	-1.3%	0.6%	-101.2%*
Cc1ccc2c(n1)Oc1ccc(C(C)C(=O)OCC(=O)N(C)C)cc1C2 (configuration not stated)	nt	-5.2	nt	nt	nt
Cc1cccc2cc(CN(Cc3nnnn3C3CCCCC3)C3CCCC3)c3nnnn3c12	-16.6%	-16.5	13.2%	2.7%	-115.8%*
Cc1cc(Nc2cccc(C(F)(F)F)c2)nc2ccc(NC(=O)c3cccnc3)cc12	nt	-72.0*	nt	6.4%	nt
O=C(CCCCCn1c(=O)c2sccc2n(Cc2ccccc2Cl)c1=O)NCc1ccc2c(c1)OCO2	nt	-5.7	nt	31.6µM*	nt
CCCn1c(SCC(=O)Nc2ccccc2C(=O)NC2CC2)n[nH]c1=O	30.7%	-1.9	44.7µM*	14.9%	i
